Calls of active or inactive are those of the source. Unless noted, how the calls were made is not given here.
Legend:
[1] = compounds binding Alexa647 anti-His antibody – biochemical, small-molecule microarray, 635 nm fluorescence, artefact control for SMM control protein annotation, primary screen (AID 1128); details: higher = more signal;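 further: score merges feature fluorescence with signal-to-noise for each printed compound spot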
[2] = test system: Human papillomavirus type 1a E7 protein (residues 1-88); assay: HPV1a E7 small-molecule binders, primary screen, biochemical, small-molecule microarray, residues 1-88, 635 nm (AID 1129); details: small-molecule microarray binding, fluorescence 635 nm; higher = more signal
[3] = biological target: Focal adhesion kinase 1 (Homo sapiens) (UniProt Q05397); assay: PTK2 protein binding on printed compound slides – biochemical, small-molecule microarray, 635/667 nm fluorescence, BSA, DTT, primary screen (AID 1130); details: 635 nm fluorescence, higher = more signal;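 further: composite of spot emission at 667 nm and signal to noise over triplicate slides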
Chain of Focal adhesion kinase 1 (Homo sapiens) (Q05397 whole entry, looked up): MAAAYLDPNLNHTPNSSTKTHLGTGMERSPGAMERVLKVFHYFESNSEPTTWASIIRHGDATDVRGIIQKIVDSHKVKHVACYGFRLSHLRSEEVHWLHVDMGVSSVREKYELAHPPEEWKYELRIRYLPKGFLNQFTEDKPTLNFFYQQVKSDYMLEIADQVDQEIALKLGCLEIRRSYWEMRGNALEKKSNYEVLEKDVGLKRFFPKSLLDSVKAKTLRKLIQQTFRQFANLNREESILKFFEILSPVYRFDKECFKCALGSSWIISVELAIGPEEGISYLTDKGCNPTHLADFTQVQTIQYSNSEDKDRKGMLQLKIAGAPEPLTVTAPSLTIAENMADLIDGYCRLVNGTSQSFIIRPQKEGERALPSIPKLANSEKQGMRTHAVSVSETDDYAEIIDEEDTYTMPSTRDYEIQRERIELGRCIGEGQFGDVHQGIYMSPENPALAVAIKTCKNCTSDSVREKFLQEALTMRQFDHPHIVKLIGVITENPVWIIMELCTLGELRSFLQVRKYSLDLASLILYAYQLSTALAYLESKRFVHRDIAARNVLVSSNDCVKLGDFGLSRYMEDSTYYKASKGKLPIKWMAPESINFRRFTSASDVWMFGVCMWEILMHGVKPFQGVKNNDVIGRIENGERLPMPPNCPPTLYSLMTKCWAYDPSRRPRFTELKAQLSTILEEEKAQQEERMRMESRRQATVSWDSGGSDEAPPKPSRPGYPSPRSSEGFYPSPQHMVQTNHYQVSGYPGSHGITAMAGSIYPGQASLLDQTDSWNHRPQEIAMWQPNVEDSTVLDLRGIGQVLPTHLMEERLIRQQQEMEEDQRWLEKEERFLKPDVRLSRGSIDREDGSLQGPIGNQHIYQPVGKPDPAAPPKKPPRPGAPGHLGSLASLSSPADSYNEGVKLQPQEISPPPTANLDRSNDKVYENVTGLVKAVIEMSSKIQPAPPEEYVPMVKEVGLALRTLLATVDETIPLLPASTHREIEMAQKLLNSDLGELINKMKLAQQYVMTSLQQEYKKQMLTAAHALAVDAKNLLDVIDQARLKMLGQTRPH

[4] = test system: Fibrinogen (Alexa647-labelled); assay: Alexa647-fibrinogen binding to printed small molecules – biochemical, small-molecule microarray, 635/667 nm fluorescence, artefact control for SMM control-protein annotation, profiling panel (AID 1131); details: fibrinogen-A647 binding fluorescence, higher = more signal;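 further: z-score merges 667 nm fluorescence with per-spot signal-to-noise over triplicate slides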
[5] = biological target: Follistatin (Homo sapiens) (UniProt P19883); assay: FST protein binding to printed compounds – biochemical, small-molecule microarray, 635/667 nm fluorescence, primary screen (AID 1132); details: 635 nm fluorescence, higher = more signal
Chain of Follistatin (Homo sapiens) (P19883 whole entry, looked up): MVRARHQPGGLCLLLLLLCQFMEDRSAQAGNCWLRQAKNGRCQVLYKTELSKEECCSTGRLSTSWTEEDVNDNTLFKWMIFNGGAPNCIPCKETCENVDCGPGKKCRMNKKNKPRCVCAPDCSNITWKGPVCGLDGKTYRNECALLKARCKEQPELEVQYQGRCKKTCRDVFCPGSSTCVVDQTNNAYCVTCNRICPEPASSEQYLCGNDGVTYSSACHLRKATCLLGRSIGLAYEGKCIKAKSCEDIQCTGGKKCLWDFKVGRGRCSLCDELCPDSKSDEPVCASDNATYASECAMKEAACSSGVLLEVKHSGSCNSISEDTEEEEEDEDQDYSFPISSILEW

[6] = biological target: Fibroblast growth factor 2 (Homo sapiens) (UniProt P09038); assay: basic fibroblast growth factor binding to printed compounds – biochemical, small-molecule microarray, 635/667 nm fluorescence, primary screen (AID 1133); details: FGF2, fluorescence 635/667, higher = more signal
Chain of Fibroblast growth factor 2 (Homo sapiens) (P09038 whole entry, looked up): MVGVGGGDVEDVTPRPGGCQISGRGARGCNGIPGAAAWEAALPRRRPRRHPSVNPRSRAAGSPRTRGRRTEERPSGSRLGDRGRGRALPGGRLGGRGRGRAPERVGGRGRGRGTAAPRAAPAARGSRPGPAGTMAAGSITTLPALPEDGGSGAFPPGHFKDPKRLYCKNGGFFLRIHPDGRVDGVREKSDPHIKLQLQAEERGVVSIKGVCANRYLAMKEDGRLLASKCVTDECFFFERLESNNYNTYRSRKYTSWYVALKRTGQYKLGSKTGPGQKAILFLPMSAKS

[7] = JC-1 mitochondrial potential readout, lung cancer cells – cell-based, A549, JC-1 fluorescence, basal, 24 h, 100 nL, profiling panel (AID 1138); details: higher = more signal;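 further: A549 lung adenocarcinoma cells under basal conditions with no added stimulus; test concentration not given here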
Lefty1 = Lefty1 protein binding to printed compounds – biochemical, small-molecule microarray, 635/667 nm fluorescence, primary screen (AID 1139); details: fluorescence 635/667, higher = more signal
[8] = test system: wheat germ agglutinin (Triticum aestivum), Alexa647-labelled; assay: Alexa647-WGA lectin binding to printed small molecules – biochemical, small-molecule microarray, 635/667 nm fluorescence, artefact control for SMM control-protein annotation, profiling panel (AID 1140); details: WGA-A647 binding, 635 nm fluorescence, higher = more signal;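 further: score merges 667 nm feature emission with signal to noise over triplicate slides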
[9] = biological target: Luciferin 4-monooxygenase (Photinus pyralis) (UniProt P08659); assay: inhibition of purified Photinus pyralis luciferase – biochemical, luminescence, purified enzyme, 2006 set, primary screen (AID 1141); details: purified firefly luciferase, SteadyGlo luminescence, 30 min; higher = more signal, called active from +8 up or from −8 down;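 further: cell-free assay with purified firefly luciferase at 100 ng per well in PBS; test concentration not given here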
Chain of Luciferin 4-monooxygenase (Photinus pyralis) (P08659 whole entry, looked up): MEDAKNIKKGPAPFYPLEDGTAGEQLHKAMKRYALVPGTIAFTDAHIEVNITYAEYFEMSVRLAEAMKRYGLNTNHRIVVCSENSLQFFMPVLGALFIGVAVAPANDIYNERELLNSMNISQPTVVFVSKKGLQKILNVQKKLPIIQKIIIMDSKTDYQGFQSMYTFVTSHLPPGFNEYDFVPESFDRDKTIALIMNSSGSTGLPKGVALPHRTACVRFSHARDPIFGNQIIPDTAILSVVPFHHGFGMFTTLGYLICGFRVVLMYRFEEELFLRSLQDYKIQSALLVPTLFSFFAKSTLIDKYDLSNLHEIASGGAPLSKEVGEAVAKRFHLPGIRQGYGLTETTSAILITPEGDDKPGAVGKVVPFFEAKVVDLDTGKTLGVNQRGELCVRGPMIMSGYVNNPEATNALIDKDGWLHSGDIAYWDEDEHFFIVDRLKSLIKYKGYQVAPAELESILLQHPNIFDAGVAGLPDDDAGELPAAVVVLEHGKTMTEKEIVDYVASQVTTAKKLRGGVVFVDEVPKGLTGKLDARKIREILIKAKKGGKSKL

[10] = test system: Wnt5a (protein binding on small-molecule microarray); assay: small molecules binding Wnt5a protein – biophysical, small-molecule microarray, 635/667 nm fluorescence, primary screen (AID 1142); details: 635 nm fluorescence, higher = more signal;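 further: fluorescence read at 667 nm with signal to noise per printed feature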
[11] = ATP-based viability of Huh7 replicon cells – cell-based, CellTiter-Glo luminescence, basal, 48 h, cytotoxicity control for HCV replication inhibitor project, primary screen (AID 1143); details: higher = more signal, called active from +8 up or from −8 down;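 further: Huh7 hepatoma cells carrying a hepatitis C replication reporter with no stimulus; test concentration not given here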
[12] = Pseudomonas biofilm growth suppression – PAO1 strain, BacTiter-Glo luminescence, LB-PBS, primary screen (AID 1144); details: P. aeruginosa PAO1 biofilm, 12 h, higher = more signal
[13] = basal CRE-LacZ reporter activity in PC12 – cell-based, unstimulated, primary screen (AID 1145); details: no forskolin, luminescence, 4.5 h, higher = more signal, called active from +8 up or from −8 down
[14] = forskolin-driven CRE-LacZ activity in PC12 – cell-based, CRE-LacZ reporter, forskolin-stimulated, primary screen (AID 1146); details: luminescence, 4.5 h, higher = more signal, called active from +8 up or from −8 down;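 further: PC12 cells with 6xCRE LacZ reporter stimulated by forskolin 10 µM; beta-galactosidase reporter signal reflecting CREB driven transcription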
[15] = biological target: Streptavidin (Streptomyces avidinii) (UniProt P22629); assay: compounds binding control protein streptavidin – biophysical, small-molecule microarray, 635/667 nm fluorescence, artefact control for SMM compound annotation, primary screen (AID 1147); details: higher = more signal;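 further: signal reflects streptavidin binding to arrayed compounds as a control protein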
Chain of Streptavidin (Streptomyces avidinii) (P22629 whole entry, looked up): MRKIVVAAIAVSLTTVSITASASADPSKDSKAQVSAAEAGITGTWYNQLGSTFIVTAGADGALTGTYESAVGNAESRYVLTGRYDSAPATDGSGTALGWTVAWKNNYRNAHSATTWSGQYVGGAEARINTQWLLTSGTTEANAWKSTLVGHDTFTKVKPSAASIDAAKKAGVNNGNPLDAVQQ

[16] = probe aInhba binding on compound microarray – biochemical, small-molecule microarray, 635/667 nm fluorescence, primary screen (AID 1148); details: higher = more signal;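 further: score merges 667nm spot fluorescence with signal-to-noise for antibody binding to printed compounds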
Torsin-1A (Homo sapiens) [17] = biological target: Torsin-1A (Homo sapiens) (UniProt O14656); assay: TOR1A wild-type binding on microarray – cell lysate, small-molecule microarray, lysate, 635/667 nm, primary screen (AID 1149); details: COS7 hTOR1A-WT lysate, 635 nm fluorescence, higher = more signal
Chain of Torsin-1A (Homo sapiens) (O14656 whole entry, looked up): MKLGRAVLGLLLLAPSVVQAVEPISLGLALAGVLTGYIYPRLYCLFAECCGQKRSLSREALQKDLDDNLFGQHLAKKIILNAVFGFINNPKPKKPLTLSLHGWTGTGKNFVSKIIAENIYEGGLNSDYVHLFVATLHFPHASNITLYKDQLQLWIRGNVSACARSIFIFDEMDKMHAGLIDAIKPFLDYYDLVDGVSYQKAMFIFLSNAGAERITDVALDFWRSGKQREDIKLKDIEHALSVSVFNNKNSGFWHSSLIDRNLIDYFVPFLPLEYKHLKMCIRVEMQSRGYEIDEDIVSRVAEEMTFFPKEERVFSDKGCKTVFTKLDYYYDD

Torsin-1A (Homo sapiens) [18] = biological target: Torsin-1A (Homo sapiens) (UniProt O14656); assay: torsin A mutant lysate binding on microarrays – cell lysate, small-molecule microarray, COS7 lysate, 635/667 nm fluorescence, primary screen (AID 1150); details: COS7 hTOR1A mutant lysate, 635 nm fluorescence, higher = more signal;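 further: score pools 667 nm emission and signal to noise measuring lysate protein binding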
[19] = test system: Sonic hedgehog protein (Shh); assay: Sonic hedgehog microarray binding compounds – biochemical, small-molecule microarray, 635/667 nm fluorescence, primary screen (AID 1151); details: 635 nm fluorescence, higher = more signal;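 further: Shh protein binding to compounds spotted on small-molecule microarray slides; score combines spot fluorescence intensity with signal-to-noise across triplicate slides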

CC(=O)NCCCC[C@@H]1NC(=O)[C@@H]2C[C@H](C(=O)NCCCC[N+](C)(C)C)[C@H](c3cccc(OCCO)c3)N2C1=O
composite z-score [1]: 1.5
composite z-score [2]: -0.411
composite z-score [3]: 0.164
composite z-score [4]: -1.39
composite z-score [5]: 1.4
composite z-score [6]: 1.57
z-score [7]: -0.251
composite z-score (Lefty1): 0.512
composite z-score [8]: 0.994
z-score [9]: 0.0595 (inactive)
composite z-score [10]: 0.198
z-score [11]: -0.283 (inactive)
z-score [12]: -0.192 (inactive)
z-score [13]: -0.532 (inactive)
z-score [14]: -0.441 (inactive)
composite z-score [15]: -0.407
composite z-score [16]: -0.0471
composite z-score (Torsin-1A (Homo sapiens) [17]): 2.44
composite z-score (Torsin-1A (Homo sapiens) [18]): 1.83
composite z-score [19]: 1.89

CC(C)N1C(=O)c2ccccc2[C@](C)(C(=O)O)[C@@H]1c1ccc(CO)cc1
composite z-score [1]: 0.181
composite z-score [2]: -1.44
composite z-score [3]: -0.0258
composite z-score [4]: -1.34
composite z-score [5]: -0.509
composite z-score [6]: -0.977
z-score [7]: -0.359
composite z-score (Lefty1): -0.82
composite z-score [8]: -0.36
z-score [9]: 0.883 (inactive)
composite z-score [10]: -0.654
z-score [11]: -0.328 (inactive)
z-score [12]: 0.00934 (inactive)
z-score [13]: -0.206 (inactive)
z-score [14]: 0.552 (inactive)
composite z-score [15]: -0.603
composite z-score [16]: -0.148
composite z-score (Torsin-1A (Homo sapiens) [17]): -1.03
composite z-score (Torsin-1A (Homo sapiens) [18]): -0.792
composite z-score [19]: -1.02

O=C(Nc1cc(Br)ccc1C(=O)NCc1cccc(O)c1)c1ccccc1
composite z-score [1]: 1.95
composite z-score [2]: 1.02
composite z-score [3]: 0.243
composite z-score [4]: 0.828
composite z-score [5]: 0.0635
composite z-score [6]: 0.324
z-score [7]: 0.252
composite z-score (Lefty1): -0.241
composite z-score [8]: 1.01
z-score [9]: -0.0565 (inactive)
composite z-score [10]: 0.189
z-score [11]: -2.32 (inactive)
z-score [12]: -0.26 (inactive)
z-score [13]: -0.374 (inactive)
z-score [14]: -0.334 (inactive)
composite z-score [15]: 0.827
composite z-score [16]: 0.129
composite z-score (Torsin-1A (Homo sapiens) [17]): 0.476
composite z-score (Torsin-1A (Homo sapiens) [18]): 0.533
composite z-score [19]: 0.349

O=C1O[C@@H](c2ccccc2)[C@@H](c2ccccc2)N2[C@@H](c3ccc(O)cc3)[C@]3(C(=O)Nc4ccc(C#CC5=CCCCC5)cc43)[C@@H](C(=O)Nc3nc4ccccc4s3)[C@H]12
composite z-score [1]: 1.15
composite z-score [2]: 1.22
composite z-score [3]: 0.32
composite z-score [4]: 0.852
composite z-score [5]: 1.25
composite z-score [6]: 1.35
z-score [7]: -1.8
composite z-score (Lefty1): 1.54
composite z-score [8]: 1.32
z-score [9]: -1.34 (inactive)
composite z-score [10]: 0.61
z-score [11]: -1.77 (inactive)
z-score [12]: -1.05 (inactive)
z-score [13]: -1.02 (inactive)
z-score [14]: -1.09 (inactive)
composite z-score [15]: 1.26
composite z-score [16]: 1.37
composite z-score (Torsin-1A (Homo sapiens) [17]): 0.828
composite z-score (Torsin-1A (Homo sapiens) [18]): 0.221
composite z-score [19]: 1.59

CN(C)CCCCNC(=O)[C@H]1C[C@H]2C(=O)N[C@@H](CCCC[N+](C)(C)C)C(=O)N2[C@H]1c1cccc(OCCO)c1
composite z-score [1]: 1.06
composite z-score [2]: 0.809
composite z-score [3]: 0.373
composite z-score [4]: 0.54
composite z-score [5]: 1.35
composite z-score [6]: 1.67
z-score [7]: -0.312
composite z-score (Lefty1): 1.35
composite z-score [8]: 0.115
z-score [9]: 0.53 (inactive)
composite z-score [10]: 0.446
z-score [11]: -0.255 (inactive)
z-score [12]: -1.16 (inactive)
z-score [13]: -0.659 (inactive)
z-score [14]: -0.197 (inactive)
composite z-score [15]: 0.773
composite z-score [16]: 0.0228
composite z-score (Torsin-1A (Homo sapiens) [17]): 1.04
composite z-score (Torsin-1A (Homo sapiens) [18]): 1.01
composite z-score [19]: 2.01

COCCOC(=O)N1C(=O)[C@@]2(c3cc(C#CCCO)ccc31)[C@H](C(=O)NC[C@H](O)c1ccccc1)[C@H]1C(=O)O[C@H](c3ccccc3)[C@H](c3ccccc3)N1[C@@H]2c1ccccc1OCCO
composite z-score [1]: -0.338
composite z-score [2]: 1.23
composite z-score [3]: 1.07
composite z-score [4]: 0.59
composite z-score [5]: 1.28
composite z-score [6]: 1.42
z-score [7]: 0.358
composite z-score (Lefty1): 1.35
composite z-score [8]: 1.07
z-score [9]: -1.02 (inactive)
composite z-score [10]: 0.524
z-score [11]: -1.34 (inactive)
z-score [12]: 1.59 (inactive)
z-score [13]: -0.0607 (inactive)
z-score [14]: 0.172 (inactive)
composite z-score [15]: 0.562
composite z-score [16]: 0.413
composite z-score (Torsin-1A (Homo sapiens) [17]): 1.19
composite z-score (Torsin-1A (Homo sapiens) [18]): 0.597
composite z-score [19]: 1.35

CCCCC=C[C@@H](NC(=O)CCc1ccccc1)c1ccccc1
composite z-score [1]: 0.838
composite z-score [2]: 1.2
composite z-score [3]: 0.507
composite z-score [4]: 0.939
composite z-score [5]: 0.361
composite z-score [6]: 0.362
z-score [7]: -2.3
composite z-score (Lefty1): -0.0782
composite z-score [8]: 1.07
z-score [9]: 1.08 (inactive)
composite z-score [10]: 0.317
z-score [11]: -1.98 (inactive)
z-score [12]: 0.175 (inactive)
z-score [13]: -0.951 (inactive)
z-score [14]: -0.0104 (inactive)
composite z-score [15]: 1.64
composite z-score [16]: 0.128
composite z-score (Torsin-1A (Homo sapiens) [17]): 0.677
composite z-score (Torsin-1A (Homo sapiens) [18]): 0.701
composite z-score [19]: 0.0847

O=C1O[C@H](c2ccccc2)[C@H](c2ccccc2)N2[C@H]1[C@@H](C(=O)N1CCN(c3ncccn3)CC1)[C@]1(C(=O)Nc3ccc(C#CCCO)cc31)[C@H]2c1ccc(OCCO)cc1
composite z-score [1]: 2.06
composite z-score [2]: 1.2
composite z-score [3]: 0.372
composite z-score [4]: 0.934
composite z-score [5]: 1.36
composite z-score [6]: 0.597
z-score [7]: -0.756
composite z-score (Lefty1): 1.57
composite z-score [8]: 0.772
z-score [9]: -0.713 (inactive)
composite z-score [10]: 1.02
z-score [11]: 0.505 (inactive)
z-score [12]: -0.339 (inactive)
z-score [13]: -0.471 (inactive)
z-score [14]: 0.344 (inactive)
composite z-score [15]: 1.19
composite z-score [16]: 0.221
composite z-score (Torsin-1A (Homo sapiens) [17]): 0.949
composite z-score (Torsin-1A (Homo sapiens) [18]): 0.938
composite z-score [19]: 1.39

CC(C)CCC[C@@H](C)[C@H]1CC[C@@]2(C)C3=C(CC[C@]12C)[C@@]1(C)CC[C@H](OC(=O)c2ccc(N)cc2)C(C)(C)C1CC3 (stereo not given in full)
composite z-score [1]: 0.467
composite z-score [2]: 0.398
composite z-score [3]: 0.108
composite z-score [4]: 0.483
composite z-score [5]: 0.552
composite z-score [6]: 0.612
z-score [7]: 1.32
composite z-score (Lefty1): 0.552
composite z-score [8]: 0.0599
z-score [9]: -1.43 (inactive)
composite z-score [10]: 0.279
z-score [11]: -0.793 (inactive)
z-score [12]: -0.593 (inactive)
z-score [13]: 1.39 (inactive)
z-score [14]: -0.391 (inactive)
composite z-score [15]: 0.143
composite z-score [16]: -0.208
composite z-score (Torsin-1A (Homo sapiens) [17]): 0.315
composite z-score (Torsin-1A (Homo sapiens) [18]): 0.273
composite z-score [19]: 0.49
